Data from ChEMBL document CHEMBL1961873, “Compounds: GSK PKIS; Assays: Nanosyn kinase panel” (2012).

Assays:
[1] = target: MAP/microtubule affinity-regulating kinase 3 (Homo sapiens) (UniProt P27448); details: at 1 µM;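 also: reported values are averaged percent inhibition of MARK3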
[2] = target: T1, MAP/microtubule affinity-regulating kinase 4 (Homo sapiens) (UniProt Q96L34); details: at 0.1 µM
T1 sequence (whole entry): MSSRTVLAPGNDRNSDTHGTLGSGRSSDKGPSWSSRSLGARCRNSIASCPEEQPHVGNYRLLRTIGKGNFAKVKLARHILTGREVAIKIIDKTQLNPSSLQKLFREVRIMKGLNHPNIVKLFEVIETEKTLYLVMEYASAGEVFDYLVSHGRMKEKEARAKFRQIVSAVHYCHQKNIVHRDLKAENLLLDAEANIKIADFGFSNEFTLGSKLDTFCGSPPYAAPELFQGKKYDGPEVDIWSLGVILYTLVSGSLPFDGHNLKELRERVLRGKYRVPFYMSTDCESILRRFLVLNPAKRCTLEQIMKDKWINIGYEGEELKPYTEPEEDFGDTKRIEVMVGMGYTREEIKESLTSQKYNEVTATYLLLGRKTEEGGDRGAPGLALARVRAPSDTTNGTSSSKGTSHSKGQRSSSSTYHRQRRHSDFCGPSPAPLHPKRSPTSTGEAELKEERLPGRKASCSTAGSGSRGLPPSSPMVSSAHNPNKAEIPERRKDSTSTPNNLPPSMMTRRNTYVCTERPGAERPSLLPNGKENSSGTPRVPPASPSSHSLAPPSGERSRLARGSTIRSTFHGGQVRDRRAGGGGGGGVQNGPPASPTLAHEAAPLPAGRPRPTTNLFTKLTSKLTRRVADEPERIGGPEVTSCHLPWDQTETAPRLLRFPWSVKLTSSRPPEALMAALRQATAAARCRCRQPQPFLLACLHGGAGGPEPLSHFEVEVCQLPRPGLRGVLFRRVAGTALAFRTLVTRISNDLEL

[3] = target: T1, MAP/microtubule affinity-regulating kinase 4 (Homo sapiens); details: at 1 µM
[4] = target: Maternal embryonic leucine zipper kinase (Homo sapiens) (UniProt Q14680); details: at 0.1 µM
Sequence of Maternal embryonic leucine zipper kinase (Homo sapiens) (Q14680 whole entry, looked up): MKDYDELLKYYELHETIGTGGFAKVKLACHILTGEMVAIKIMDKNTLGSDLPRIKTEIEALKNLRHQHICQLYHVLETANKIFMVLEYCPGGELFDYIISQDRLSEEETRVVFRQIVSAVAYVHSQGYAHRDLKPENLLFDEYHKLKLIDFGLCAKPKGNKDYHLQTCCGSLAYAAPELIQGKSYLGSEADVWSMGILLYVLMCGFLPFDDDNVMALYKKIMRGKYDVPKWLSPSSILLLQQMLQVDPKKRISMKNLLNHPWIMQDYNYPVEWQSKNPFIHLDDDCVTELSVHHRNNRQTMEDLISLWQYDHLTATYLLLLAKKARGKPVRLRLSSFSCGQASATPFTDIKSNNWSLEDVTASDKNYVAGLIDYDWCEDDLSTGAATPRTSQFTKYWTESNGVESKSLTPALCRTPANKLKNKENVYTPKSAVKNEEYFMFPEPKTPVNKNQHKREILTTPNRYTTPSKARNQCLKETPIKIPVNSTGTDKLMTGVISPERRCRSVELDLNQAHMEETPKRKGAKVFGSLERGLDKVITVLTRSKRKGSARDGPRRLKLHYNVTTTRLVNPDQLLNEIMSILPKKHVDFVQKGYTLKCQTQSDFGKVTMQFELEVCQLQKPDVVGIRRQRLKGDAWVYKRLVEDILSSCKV

[5] = target: Maternal embryonic leucine zipper kinase (Homo sapiens) (UniProt Q14680); details: at 1 µM
[6] = target: MAP kinase-interacting serine/threonine-protein kinase 1 (Homo sapiens) (UniProt Q9BUB5); details: at 0.1 µM
Sequence of MAP kinase-interacting serine/threonine-protein kinase 1 (Homo sapiens) (Q9BUB5 whole entry, looked up): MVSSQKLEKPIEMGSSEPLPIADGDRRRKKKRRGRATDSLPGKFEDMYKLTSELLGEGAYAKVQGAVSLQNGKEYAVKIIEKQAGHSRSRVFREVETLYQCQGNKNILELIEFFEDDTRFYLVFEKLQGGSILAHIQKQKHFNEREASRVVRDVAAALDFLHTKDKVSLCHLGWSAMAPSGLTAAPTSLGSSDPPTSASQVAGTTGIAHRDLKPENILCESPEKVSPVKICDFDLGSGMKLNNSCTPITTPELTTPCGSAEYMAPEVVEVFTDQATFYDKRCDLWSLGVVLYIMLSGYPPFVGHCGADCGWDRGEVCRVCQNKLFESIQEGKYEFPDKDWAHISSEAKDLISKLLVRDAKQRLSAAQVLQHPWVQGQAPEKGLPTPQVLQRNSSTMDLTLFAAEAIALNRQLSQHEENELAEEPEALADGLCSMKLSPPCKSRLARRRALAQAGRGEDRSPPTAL

[7] = target: MAP kinase-interacting serine/threonine-protein kinase 1 (Homo sapiens) (UniProt Q9BUB5); details: at 1 µM
[8] = target: MAP kinase-interacting serine/threonine-protein kinase 2 (Homo sapiens) (UniProt Q9HBH9); details: at 0.1 µM
Sequence of MAP kinase-interacting serine/threonine-protein kinase 2 (Homo sapiens) (Q9HBH9 whole entry, looked up): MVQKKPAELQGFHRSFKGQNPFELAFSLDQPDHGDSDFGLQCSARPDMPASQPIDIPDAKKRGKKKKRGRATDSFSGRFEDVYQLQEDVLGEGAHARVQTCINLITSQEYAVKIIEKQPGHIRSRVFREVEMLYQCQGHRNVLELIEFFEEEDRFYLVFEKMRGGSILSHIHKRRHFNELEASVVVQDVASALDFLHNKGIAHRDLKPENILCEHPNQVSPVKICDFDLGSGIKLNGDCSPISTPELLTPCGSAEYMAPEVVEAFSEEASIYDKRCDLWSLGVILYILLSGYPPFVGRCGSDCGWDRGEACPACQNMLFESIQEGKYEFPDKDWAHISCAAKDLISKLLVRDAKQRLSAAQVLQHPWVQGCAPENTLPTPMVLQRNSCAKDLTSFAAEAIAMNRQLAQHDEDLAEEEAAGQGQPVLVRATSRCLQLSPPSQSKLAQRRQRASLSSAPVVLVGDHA

[9] = target: MAP kinase-interacting serine/threonine-protein kinase 2 (Homo sapiens) (UniProt Q9HBH9); details: at 1 µM
[10] = target: Serine/threonine-protein kinase MARK2 (Homo sapiens) (UniProt Q7KZI7); details: at 0.1 µM
Sequence of Serine/threonine-protein kinase MARK2 (Homo sapiens) (Q7KZI7 whole entry, the tested form may be a part): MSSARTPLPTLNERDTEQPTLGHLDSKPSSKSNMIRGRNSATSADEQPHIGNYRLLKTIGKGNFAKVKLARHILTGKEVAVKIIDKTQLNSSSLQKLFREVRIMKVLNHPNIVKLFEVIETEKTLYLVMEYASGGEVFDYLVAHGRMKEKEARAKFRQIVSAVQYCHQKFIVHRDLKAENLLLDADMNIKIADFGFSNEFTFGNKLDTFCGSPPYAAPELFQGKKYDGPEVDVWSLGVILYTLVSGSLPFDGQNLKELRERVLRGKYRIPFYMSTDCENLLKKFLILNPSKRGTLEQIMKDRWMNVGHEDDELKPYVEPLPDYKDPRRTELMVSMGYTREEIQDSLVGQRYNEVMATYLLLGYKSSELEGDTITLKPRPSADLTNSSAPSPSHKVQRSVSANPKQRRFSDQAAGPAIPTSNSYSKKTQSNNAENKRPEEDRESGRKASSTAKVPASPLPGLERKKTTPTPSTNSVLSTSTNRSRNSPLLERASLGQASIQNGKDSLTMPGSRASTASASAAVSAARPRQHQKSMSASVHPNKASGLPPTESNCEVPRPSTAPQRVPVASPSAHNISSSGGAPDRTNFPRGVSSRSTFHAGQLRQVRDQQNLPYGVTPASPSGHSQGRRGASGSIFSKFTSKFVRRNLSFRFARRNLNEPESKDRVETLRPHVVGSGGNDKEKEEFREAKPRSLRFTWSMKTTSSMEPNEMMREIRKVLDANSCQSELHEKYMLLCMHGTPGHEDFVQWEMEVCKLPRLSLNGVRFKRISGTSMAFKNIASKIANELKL

[11] = target: Serine/threonine-protein kinase MARK2 (Homo sapiens) (UniProt Q7KZI7); details: at 1 µM
[12] = target: PAS domain-containing serine/threonine-protein kinase (Homo sapiens) (UniProt Q96RG2); details: at 0.1 µM
[13] = target: PAS domain-containing serine/threonine-protein kinase (Homo sapiens) (UniProt Q96RG2); details: at 1 µM
[14] = target: Phosphorylase b kinase gamma catalytic chain, skeletal muscle/heart isoform (Homo sapiens) (UniProt Q16816); details: at 0.1 µM
Sequence of Phosphorylase b kinase gamma catalytic chain, skeletal muscle/heart isoform (Homo sapiens) (Q16816 whole entry, looked up, canonical isoform): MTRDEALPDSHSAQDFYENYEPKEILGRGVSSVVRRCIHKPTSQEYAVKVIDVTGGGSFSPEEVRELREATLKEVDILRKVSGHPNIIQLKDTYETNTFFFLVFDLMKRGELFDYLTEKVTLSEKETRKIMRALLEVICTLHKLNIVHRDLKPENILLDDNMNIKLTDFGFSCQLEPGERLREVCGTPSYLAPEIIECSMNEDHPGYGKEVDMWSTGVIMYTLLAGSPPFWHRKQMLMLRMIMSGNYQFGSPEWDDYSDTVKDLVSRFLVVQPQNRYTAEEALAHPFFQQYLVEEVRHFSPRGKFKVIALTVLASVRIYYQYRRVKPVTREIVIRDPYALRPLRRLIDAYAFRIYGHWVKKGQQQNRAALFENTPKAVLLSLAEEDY

[15] = target: Phosphorylase b kinase gamma catalytic chain, skeletal muscle/heart isoform (Homo sapiens) (UniProt Q16816); details: at 1 µM
[16] = target: T2, Phosphorylase b kinase gamma catalytic chain, liver/testis isoform (Homo sapiens) (UniProt P15735); details: at 0.1 µM
T2 sequence (whole entry): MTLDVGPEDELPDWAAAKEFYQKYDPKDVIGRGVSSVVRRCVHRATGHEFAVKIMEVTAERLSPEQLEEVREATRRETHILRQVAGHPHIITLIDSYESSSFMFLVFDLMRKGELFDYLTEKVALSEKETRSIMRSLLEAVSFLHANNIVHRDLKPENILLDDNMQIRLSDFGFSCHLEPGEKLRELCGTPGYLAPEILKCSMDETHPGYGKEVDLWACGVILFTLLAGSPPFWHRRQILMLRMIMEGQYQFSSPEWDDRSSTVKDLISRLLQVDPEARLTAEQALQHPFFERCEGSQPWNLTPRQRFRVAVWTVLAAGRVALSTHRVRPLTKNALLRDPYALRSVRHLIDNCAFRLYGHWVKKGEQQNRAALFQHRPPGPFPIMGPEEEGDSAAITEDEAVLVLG

[17] = target: T2, Phosphorylase b kinase gamma catalytic chain, liver/testis isoform (Homo sapiens); details: at 1 µM
[18] = target: Serine/threonine-protein kinase pim-1 (Homo sapiens) (UniProt P11309); details: at 0.1 µM
Sequence of Serine/threonine-protein kinase pim-1 (Homo sapiens) (P11309 whole entry, looked up): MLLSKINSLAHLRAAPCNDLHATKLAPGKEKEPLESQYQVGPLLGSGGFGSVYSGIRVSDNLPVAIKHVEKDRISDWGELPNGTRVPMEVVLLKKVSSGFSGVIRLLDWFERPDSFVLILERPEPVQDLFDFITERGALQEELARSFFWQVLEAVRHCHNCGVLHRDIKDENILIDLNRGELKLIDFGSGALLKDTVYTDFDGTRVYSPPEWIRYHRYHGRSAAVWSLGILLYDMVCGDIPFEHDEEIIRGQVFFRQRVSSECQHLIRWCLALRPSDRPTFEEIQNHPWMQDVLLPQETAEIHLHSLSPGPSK

[19] = target: Serine/threonine-protein kinase pim-1 (Homo sapiens) (UniProt P11309); details: at 1 µM
[20] = target: Serine/threonine-protein kinase pim-2 (Homo sapiens) (UniProt Q9P1W9); details: at 0.1 µM;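 also: reported value is the mean percent inhibition of PIM2, measured in the GSK PKIS kinase inhibitor set screen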
Sequence of Serine/threonine-protein kinase pim-2 (Homo sapiens) (Q9P1W9 whole entry, looked up): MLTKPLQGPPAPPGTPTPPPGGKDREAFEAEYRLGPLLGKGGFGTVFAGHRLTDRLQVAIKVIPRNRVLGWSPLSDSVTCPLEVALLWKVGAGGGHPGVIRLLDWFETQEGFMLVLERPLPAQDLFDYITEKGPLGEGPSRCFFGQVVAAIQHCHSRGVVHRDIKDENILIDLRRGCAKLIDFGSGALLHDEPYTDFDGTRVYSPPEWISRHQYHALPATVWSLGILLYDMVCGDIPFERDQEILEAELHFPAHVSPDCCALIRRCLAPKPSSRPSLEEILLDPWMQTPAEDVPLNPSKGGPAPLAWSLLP

Sequence of MAP/microtubule affinity-regulating kinase 3 (Homo sapiens) (P27448 whole entry, looked up): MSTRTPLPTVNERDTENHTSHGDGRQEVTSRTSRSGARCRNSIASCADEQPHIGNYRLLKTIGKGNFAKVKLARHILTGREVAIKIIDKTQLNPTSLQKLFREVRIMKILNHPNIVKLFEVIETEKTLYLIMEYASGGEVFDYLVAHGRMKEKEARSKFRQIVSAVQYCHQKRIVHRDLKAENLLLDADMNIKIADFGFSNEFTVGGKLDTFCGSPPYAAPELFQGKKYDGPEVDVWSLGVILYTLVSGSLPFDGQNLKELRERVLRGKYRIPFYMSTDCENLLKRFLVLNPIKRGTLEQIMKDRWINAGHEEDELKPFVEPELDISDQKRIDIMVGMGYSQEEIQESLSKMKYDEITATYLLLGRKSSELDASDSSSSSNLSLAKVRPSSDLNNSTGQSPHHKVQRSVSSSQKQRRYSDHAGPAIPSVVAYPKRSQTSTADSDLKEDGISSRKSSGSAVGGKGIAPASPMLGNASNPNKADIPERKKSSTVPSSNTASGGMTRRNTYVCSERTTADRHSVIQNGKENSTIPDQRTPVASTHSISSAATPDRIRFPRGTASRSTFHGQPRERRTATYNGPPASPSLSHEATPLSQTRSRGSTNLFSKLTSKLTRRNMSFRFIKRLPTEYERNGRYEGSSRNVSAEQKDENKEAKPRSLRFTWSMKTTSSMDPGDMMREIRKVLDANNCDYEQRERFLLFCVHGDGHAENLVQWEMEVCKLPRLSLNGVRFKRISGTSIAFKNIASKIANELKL

Row | SMILES | inhibition [1] | inhibition [2] | inhibition [3] | inhibition [4] | inhibition [5] | inhibition [6] | inhibition [7] | inhibition [8] | inhibition [9] | inhibition [10] | inhibition [11] | inhibition [12] | inhibition [13] | inhibition [14] | inhibition [15] | inhibition [16] | inhibition [17] | inhibition [18] | inhibition [19] | inhibition [20]
1 | O=C1Nc2ccccc2/C1=C/Nc1ccc2[nH]c(=O)[nH]c2c1 | 27.5% | 4.86% | 27.1% | 5.79% | 41.4% | 5.46% | 14% | 2.62% | 10.9% | 3.32% | 13.4% | 12.4% | 64.1% | 10.5% | 42.6% | 7.44% | 21.4% | -0.21% | 2.44% | 0.27%
2 | CC(C)c1ccc(Nc2nccc(-c3cnn4ncccc34)n2)cc1 | 3.95% | 0.24% | 2.61% | 5.96% | 26.3% | 3.64% | 11.8% | 2.64% | 15.2% | -1.19% | 1.01% | -0.78% | -0.93% | 2.33% | 7.97% | 4.16% | 3.83% | -0.71% | 2.45% | -0.13%
3 | CN(C)C(=O)O[C@@H]1CN[C@@H](C#Cc2cc3ncnc(Nc4ccc(OCc5cccc(F)c5)c(Cl)c4)c3s2)C1 | -0.12% | 0.74% | 1.37% | -0.39% | 3.35% | 0.76% | 3.62% | 0.4% | 5.87% | 0.66% | 1.06% | -0.1% | -0.12% | 0.51% | -3.21% | 1.07% | -1.09% | 1.41% | 0.48% | 0.15%
4 | Cc1cc(-c2ccccn2)cc(C)c1/C=C/c1cncc(-c2nn[nH]n2)c1 | 7.09% | 2.52% | 3.91% | 4.28% | 9.19% | 2.08% | 3.07% | 0.76% | 2.73% | 1.02% | 4.96% | -0.97% | -1.06% | 3.51% | 7% | 1.5% | 5.59% | 1.73% | 2.55% | 0.01%
5 | NS(=O)(=O)c1cccc(Nc2cc(-c3ccc(F)cc3)n[nH]2)c1 | 19% | 3.62% | 20.2% | 0.82% | 4.1% | 2.78% | 10.7% | 3.32% | 13% | 1.43% | 9.04% | 0.67% | 2.88% | 2.8% | 14.5% | 4.37% | 8.84% | 1.38% | 1.68% | 0.15%
6 | Cc1cc(Cl)cc2c1NC(=O)C2=NNc1ccc(S(N)(=O)=O)cc1 | 1.21% | -0.63% | -0.34% | 0.8% | 0.86% | 1.47% | 6.58% | 1.41% | 4.45% | 0.48% | -0.15% | 0.48% | 1.94% | 3.63% | 6.02% | 2.58% | 5.19% | 0.03% | 1.28% | -0.12%
7 | [O-][S+]1CCN(Cc2ccc(-c3ccc4ncnc(Nc5ccc(OCc6ccccc6)c(Cl)c5)c4c3)o2)CC1 | 2.17% | 1.29% | 2.1% | 2.37% | 5.78% | 1.69% | 5.98% | 0.13% | 8.54% | 0.59% | 2.27% | 0.68% | -0.53% | 3.63% | 3.41% | 2.31% | -0.04% | 0.56% | 1.25% | 0.46%
8 | Cc1ccc2c(-c3ccnc(Nc4cccc(C(F)(F)F)c4)n3)c(-c3ccccc3)nn2n1 | 3.93% | 2.61% | 2.82% | 5.84% | 10.4% | 3.3% | 4.19% | 2.04% | 3.52% | 1.89% | 4.11% | -0.16% | -0.17% | 2.62% | 7.08% | 4.1% | 4.82% | 1.05% | 1.72% | -0.26%
9 | COC(=O)c1cncc(/C=C/c2c(C)cc(O)cc2C)c1 | 2.01% | 0.01% | 0.82% | 2.47% | 5.13% | 4.41% | 25.6% | 3.34% | 16.1% | 0.36% | -0.07% | -0.51% | 1.51% | 1.77% | 4.16% | 4.23% | 6.97% | 1.57% | 1.55% | -0.56%
10 | CS(=O)(=O)CCNCc1nc(-c2ccc3ncnc(Nc4ccc(OCc5cccc(C(F)(F)F)c5)cc4)c3c2)cs1 | 1.92% | -0.17% | 1.58% | 0.45% | 2.55% | 3.67% | 7.54% | 0.84% | 6.94% | 0.22% | 1.07% | 0.16% | -0.13% | 0.25% | 3.14% | 2.6% | 2.29% | 0.49% | -0.28% | -0.54%
11 | Nc1nccc(-c2c(-c3ccc(F)cc3)nn3cc(C(F)(F)F)ccc23)n1 | -0.99% | -0.15% | -0.03% | 0.66% | -0.87% | 1.92% | 3.98% | 0.49% | 2.23% | -2.12% | -0.77% | 0.89% | 0.42% | 3.63% | 3.94% | 0.86% | 0.54% | 0.21% | -0.89% | -0.09%
12 | CCOc1nccc2c1nc(-c1nonc1N)n2CC | 9.66% | 1.03% | 5.45% | 3.16% | 5.63% | 3.48% | 9.35% | 3.06% | 6.16% | 1.34% | 1.46% | 1.66% | 5.36% | 3.39% | 5.97% | 4.34% | 9.55% | 0.76% | 2.04% | 0.25%
13 | NS(=O)(=O)c1ccc(NC=C2C(=O)Nc3ccc4ncsc4c32)cc1 | 60.7% | 21% | 58.7% | 62.7% | 94.4% | 9.09% | 39.2% | 3.84% | 18.1% | 14% | 46.2% | 0.44% | -0.6% | 20.3% | 66.4% | 8.94% | 32.1% | 2.48% | 9.5% | 1.26%
